Assay outcomes from PubChem BioAssay.
DT40 TDP1 no CPT: qHTS for Inhibitors of human tyrosyl-DNA phosphodiesterase 1 (TDP1): qHTS in cells in absence of CPT | Potency, µM (highest dose often 46.2 µM), usual class: inhibitors | 420,000 tested, 15% active | DT40 Tdp1-/- hTDP1 cells, no CPT, ATP luminescence, 48 h; also: nearly all actives have a fitted effect of over 55% in size
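Luminescent ATP content (CellTiter-Glo) served as the growth readout. Knockout chicken DT40 cells expressing human TDP1 were exposed to compounds without camptothecin for a minimum 48 hr at 37 °C.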
HepG2 viability: qHTS for Inhibitors of TGF-b: Cytotox Counterscreen; HepG2 CAGA-GFP viability, ATP luminescence, 18 h; Potency, µM (highest dose often 46.1 µM), hits mostly cytotoxic; 410,000 tested, 0.76% active; AID 588856, 2011
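HepG2 CAGA-GFP cells (1000/well, DMEM with 1% FBS) received compound, then TGF-beta at 500 pg/mL final, and were incubated 18 hours at 37 degrees C. Viability was read by CellTiter-Glo luminescence. Media-only wells were set as complete cell-killing and DMSO as no toxicity.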
TDP1 inh: qHTS Assay for Inhibitors of Tyrosyl-DNA Phosphodiesterase (TDP1); Potency, µM (doses to about 130 µM), hits mostly inhibitors; recombinant TDP1, AlphaScreen DNA substrate cleavage; AID 485290, 2010; 350,000 tested, 0.28% active; also: nearly all actives have a fitted effect of over 40% in size
Target sequence (Q9NUW8 whole entry, looked up): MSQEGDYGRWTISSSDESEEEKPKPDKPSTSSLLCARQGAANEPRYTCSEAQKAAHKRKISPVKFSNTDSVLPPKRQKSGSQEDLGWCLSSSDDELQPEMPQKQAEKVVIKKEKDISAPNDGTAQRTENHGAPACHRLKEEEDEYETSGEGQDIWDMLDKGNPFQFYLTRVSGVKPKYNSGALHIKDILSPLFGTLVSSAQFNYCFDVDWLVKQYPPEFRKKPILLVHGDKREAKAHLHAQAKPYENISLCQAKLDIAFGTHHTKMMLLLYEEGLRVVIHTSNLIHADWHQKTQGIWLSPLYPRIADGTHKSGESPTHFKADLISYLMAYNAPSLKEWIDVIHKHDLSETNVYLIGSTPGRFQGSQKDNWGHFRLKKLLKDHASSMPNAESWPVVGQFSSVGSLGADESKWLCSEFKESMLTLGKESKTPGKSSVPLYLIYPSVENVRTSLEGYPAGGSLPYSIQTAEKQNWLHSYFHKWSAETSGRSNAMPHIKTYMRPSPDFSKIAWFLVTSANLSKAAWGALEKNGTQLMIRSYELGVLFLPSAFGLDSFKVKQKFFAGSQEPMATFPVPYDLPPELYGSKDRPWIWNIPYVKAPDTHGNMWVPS
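Recombinant E. coli-expressed Tdp1 (1 nM) preincubated with compound 15 min at RT, then 5'-biotin/3'-phosphotyrosine-FITC DNA substrate (15 nM) added for 5 min. AlphaScreen beads (10 ug/ml) added, 10 min RT; tyrosine-FITC cleavage read as signal loss.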
TGFb SMAD3 inh: qHTS for Inhibitors of TGF-b | Potency, µM (doses to about 46.1 µM), actives largely listed as inhibitors | AID 588855, 2011 | 410,000 tested, 1.2% active | HepG2 CAGA-GFP TGF-b/SMAD3 reporter, GFP fluorescence, 18 h; TGF-beta stimulated, 500 pg/mL final; also: nearly all actives have a fitted effect of over 65% in size
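HEPG2 CAGA-GFP cells (1000/well, DMEM with 1% FBS) were pre-incubated 2 h at 37 degrees C, given compound by pin tool, then stimulated with TGF-beta at 500 pg/mL final for 18 h before per-cell GFP fluorescence imaging.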
DT40 TDP1 CPT: qHTS for Inhibitors of human tyrosyl-DNA phosphodiesterase 1 (TDP1): qHTS in cells in presence of CPT; chicken DT40 Tdp1-/-;hTDP1 cells + 20 nM CPT, ATP luminescence, 48 h; Potency, µM (highest dose often 46.2 µM), most hits filed as inhibitors; 420,000 tested, 12% active; also: nearly all actives have a fitted effect of over 55% in size
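Chicken DT40 Tdp1-/- cells stably complemented with human TDP1 were seeded at 400 cells/well in medium containing 20 nM camptothecin, exposed to pin-transferred compounds, and grown at 37 °C for at least 48 hr. Viability was read as ATP luminescence.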
IL1B secr inh: qHTS for Inhibitors of Inflammasome Signaling: IL-1-beta AlphaLISA Primary Screen; THP-1 LPS/ATP IL-1B secretion, AlphaLISA, 16 h; stronger effect = lower value; 360,000 tested, 4.7% active; AID 743279, 2014; activity change, % at 57.5 µM; in the data active = activity change below about -50%; inconclusive = mostly about -30% to -49%
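Secreted IL-1B measured by AlphaLISA bead assay after 16 h compound exposure of THP-1 cells; compounds (final up to 57.5 uM) added 1 h before LPS (250 ng/mL) and ATP (1.25 mM) stimulation; lower signal means less secretion.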
A number is an active result; - = inactive; ? = inconclusive; . = no result given; [ ] = remark or other dose. Sampled rows, rich in hits. Any-hit rate of the full collection: about 18%. Unless noted, calls follow the shape of the dose curve; as a rule, active = well fitted curve in the direction sought with a large enough effect; inconclusive = small, poorly fitted or top-dose-only effect, or another doubt; inactive = no such curve, though single readings can be large; an effect the other way counts as inactive or inconclusive.

SMILES	DT40 TDP1 no CPT	HepG2 viability	TDP1 inh	TGFb SMAD3 inh	DT40 TDP1 CPT	IL1B secr inh
O=C(NCCc1ccccn1)c1cnn(-c2ncc3c(n2)-c2ccccc2CC3)c1C1CC1	?	.	.	.	-[9.04 µM]	.
CCOC(=O)c1c(N)sc2c1CCC(C)C2 (stereo unspecified)	-	-	-	-	-	-
CC1CCN(CCc2nc3cc(NC(=O)COc4ccc([N+](=O)[O-])cc4)ccc3n2C)CC1	?	-	-	-	16µM	-101
CC1CCc2onc(C(=O)N3CCN(c4cccc(Cl)c4)CC3)c2C1 (stereo unspecified)	?	-	-	-	?	.
CCn1nnnc1SCC(=O)Nc1cc(OC)cc(OC)c1	?	-	-	?	16.4µM	-
O=C(Nc1nccs1)c1cc2sccc2n1Cc1ccc(Cl)cc1	-	-	-	-	-	-
COc1ccc(-c2c(C3C4C=CCC(C)C4C(=O)N3Cc3ccccc3)ccc3ccccc23)cc1 (stereo unspecified)	.	-	-	-	.	.
COc1ccc2c(C)c(CCC(=O)NCCc3ccc(OC)c(OC)c3)c(=O)oc2c1	?	-	-	-	13µM	.
Cn1c(=O)c2c(nc(NCc3ccco3)n2Cc2ccccc2Cl)n(C)c1=O	2.1µM	-	-	-	4.1µM	-
CCOC(=O)c1ccc(NC(=O)CSc2ccc(-c3sc(C)nc3C)nn2)cc1	?	-	-	-	?	.
COc1cccc(C(=O)NC(c2ccc(Cl)cc2)c2cc(Cl)c3cccnc3c2O)c1 (stereo unspecified)	5.8µM	-	-	?	8.2µM	.
Cc1ccc(NC(=O)COc2cccc(-n3cnnn3)c2)cc1S(=O)(=O)N1CCOCC1	23µM	-	-	-	?	-
COc1cccc(NC(=O)C2CCCN(S(C)(=O)=O)C2)c1 (stereo unspecified)	-	-	.	-	-	-
CCCCNC(=O)C1(C)CCN1C(=O)c1cncc(Br)c1 (stereo unspecified)	-	-	.	-	-	-
COC(=O)c1[nH]c2ccccc2c1NC(=O)CN1CCN(C/C=C/c2ccccc2)CC1	?	-	-	?	26µM	-76
CS(=O)(=O)N1N=C(c2ccc(Br)cc2)CC1c1ccc2c(c1)OCO2 (stereo unspecified)	?	-	-	-	?	-
O=[N+]([O-])c1ccccc1S(=O)(=O)Nc1ccc(-c2ccc3nncn3n2)cc1	?	-	-	-	-	-
Cc1ccc(S(=O)(=O)c2cn(Cc3cccc(F)c3)c3cc(N4CCCC4)c(F)cc3c2=O)cc1	5.2µM	-	-	-	4.6µM	.
COc1ccccc1NC(=O)Nc1nc(C(N)Cc2ccc(C(F)(F)F)cc2)cs1 (stereo unspecified)	15µM	20µM	.	?	13µM	-
CCc1nc(N[C@H](C(=O)O)C(C)C)c2oc3ccccc3c2n1	?	-	-	-	-	-
CCOc1ccc(NC(=O)c2cn(C)c(=O)c3cc(OC)c(OC)cc23)cc1	-	-	-	-	-	.
NN/C(=C\[N+](=O)[O-])Nc1ccc(Cl)cc1	?	-	-	?	?	-
COc1ccc(CCNC(=S)Nc2ccc(C)cc2C)cc1	?	-	-	-	?	-
COc1ccc(-n2c(=O)c3c4c(sc3n(CC(N)=O)c2=O)CCCCC4)cc1	-	-	-	-	-	-
COc1cccc(NC(=O)CN(C)C(=O)c2cccnc2Sc2ccc(C)c(C)c2)c1	-	-	.	-	-	-
SMILES	DT40 TDP1 no CPT	HepG2 viability	TDP1 inh	TGFb SMAD3 inh	DT40 TDP1 CPT	IL1B secr inh
OC[C@@H]1CN(C2CCCC2)C[C@H](n2cnc3c(NC4CC4)ncnc32)O1	-	-	.	-	-	-
CNC(=O)c1cccn1-c1ccsc1C(=O)OC	18µM	-	-	-	?	-
COC(=O)C1CCCCN1Cc1nc(N2CCCCC2)c2cc(OC)c(OC)cc2n1 (stereo unspecified)	-	.	.	.	-[9.04 µM]	.
Cc1ccc(-c2onc(C)c2C)cc1S(=O)(=O)Nc1cccc(Cl)c1C	?	-	-	-	?	.
COc1cc(C(O)c2nc(-c3cc4ccccc4o3)cs2)ccc1F (stereo unspecified)	23.1µM	-	.	?	20.6µM	-
O=C(NCc1ccccc1Cl)c1c2c(nc3ccccc13)C(=O)N(C1CCCCC1)C2	?	-	-	-	18µM	.
CC1(C)CC(=O)c2sc(NC(=O)CCS(=O)(=O)c3ccccc3)nc2C1	5.8µM	-	-	?	3.26µM	-82.1
O=[N+]([O-])c1cc(-c2csc(NCCc3nc4cc(Cl)c(N5CCCCC5)cc4n3CCCO)n2)ccc1Cl	16µM	-	.	-	?	-
CCN(c1ccccc1)c1nnc(NC(=O)Nc2ccc(Br)cc2)s1	3.7µM	-	-	-	2.9µM	.
O=C(Nc1sc2c(c1C(=O)NCC1CCCO1)CCC2)c1cc(=O)c2ccccc2o1 (stereo unspecified)	?	-	-	-	-	.
CCOC(=O)C1CCCN(S(=O)(=O)c2ccc(-c3cc(C)no3)s2)C1 (stereo unspecified)	-	-	-	-	?	-
CCN1C(=O)S/C(=C/c2ccc(Oc3ccc([N+](=O)[O-])cn3)c(OC)c2)C1=O	13µM	-	-	-	?	-
O=S1(=O)C=C[C@H](COCc2ccccc2)N1	-	-	.	-	-	-
Cc1cc(C)cc(NC(=O)CCc2c(C)nn(-c3ccc(N4CCCCC4)nn3)c2C)c1	?	-	-	-	?	-
Cc1c(NC(=S)NC(=O)c2sc3ccccc3c2Cl)cccc1C(=O)O	-	-	-	?	-	-
COc1ccccc1Nc1cc(C(=O)NCc2cccs2)c2ccccc2n1	?	-	-	-	26µM	.
CCOC(=O)c1ccccc1NC(=O)Cn1ncc2c([nH]c3ccccc32)c1=O	?	-	-	-	-	.
COc1ccc(C(=O)NCCN2CCC(n3c(=O)[nH]c4ccccc43)CC2)cc1F	-	.	.	.	-	.
Cc1nnc(N2CCC(C(=O)N3CCCCCC3)CC2)c2nn(-c3ccc(Cl)cc3)c(C)c12	?	-	-	?	18.4µM	-
